Among the data in PubChem BioAssay (EPA / NIEHS) are outcome and AC50 values, retold here.

More than one record can exist for a structure, and the calls need not agree. Activity calls are given as the source filed them. Rule for the calls: active = hit-call score of the fitted dose curve at least 0.9, where 1 is the maximum; inactive = score below 0.9.

Broadly, the AC50 is the concentration at which the activity in the assay is half-maximal.

Transcription factor E2F1 (Homo sapiens), sequence (Q01094 whole entry, looked up): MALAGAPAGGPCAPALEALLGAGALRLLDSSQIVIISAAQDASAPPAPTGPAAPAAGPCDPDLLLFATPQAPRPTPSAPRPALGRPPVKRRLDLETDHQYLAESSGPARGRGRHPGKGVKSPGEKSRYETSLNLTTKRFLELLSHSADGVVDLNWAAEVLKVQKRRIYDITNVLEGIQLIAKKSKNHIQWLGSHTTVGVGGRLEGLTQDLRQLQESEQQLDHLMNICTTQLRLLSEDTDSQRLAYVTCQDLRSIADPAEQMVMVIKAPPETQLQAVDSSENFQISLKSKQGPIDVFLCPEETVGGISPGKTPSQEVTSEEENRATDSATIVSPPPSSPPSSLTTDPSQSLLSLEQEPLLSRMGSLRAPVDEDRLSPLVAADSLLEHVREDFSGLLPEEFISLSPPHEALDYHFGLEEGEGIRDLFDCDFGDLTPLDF
Retinoic acid receptor alpha (Homo sapiens), sequence (P10276 whole entry, looked up): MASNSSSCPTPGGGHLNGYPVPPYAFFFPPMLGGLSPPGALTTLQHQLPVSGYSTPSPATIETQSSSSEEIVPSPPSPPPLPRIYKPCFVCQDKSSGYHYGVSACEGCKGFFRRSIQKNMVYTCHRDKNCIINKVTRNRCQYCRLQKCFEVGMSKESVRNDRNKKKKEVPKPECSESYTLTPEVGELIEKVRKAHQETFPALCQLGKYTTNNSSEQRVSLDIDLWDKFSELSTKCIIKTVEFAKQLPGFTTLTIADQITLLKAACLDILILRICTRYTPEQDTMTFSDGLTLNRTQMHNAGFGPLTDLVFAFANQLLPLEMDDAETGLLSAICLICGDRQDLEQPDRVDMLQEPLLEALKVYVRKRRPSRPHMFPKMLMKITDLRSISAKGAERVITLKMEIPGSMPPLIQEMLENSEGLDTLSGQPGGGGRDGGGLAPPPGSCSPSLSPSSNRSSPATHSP

One experiment concerns the target Retinoic acid receptor alpha (Homo sapiens) (UniProt P10276). Briefly: ATG_DR5_RAR_CIS: Attagene CIS-FACTORIAL HepG2 Assay for human Retinoic Acid Receptor Alpha (RARE), DR5 submotif (AID 2282934).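 For AC50: reporter responds to endogenous RAR alpha beta and gamma in HepG2 not RARA alone.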 The note with it: HepG2 Attagene cis-factorial RARE DR5 reporter, mRNA; actives raise or lower the signal. Summed up:
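After 24 h of chemical exposure, transiently transfected HepG2 cells were lysed for total RNA; the DR5-regulated reporter transcript was quantified via RT-PCR and capillary electrophoresis, with activity fitted bidirectionally against DMSO.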
Take `CCCC(=O)O`: the compound was called inactive. For `O=NO`, the result was inactive. On to `O=C(N[C@@H](c1ccccc1)[C@@H]1CCCCN1)c1cccc(C(F)(F)F)c1Cl`, for which the AC50 is 20.9 µM (active). `NC=O`: the call was inactive. Still for that read-out and setting: for `CC(COCC(C)OC(=O)c1ccccc1)OC(=O)c1ccccc1` (configuration not stated) the value was “inactive”.

For `CCCCCCC(C=O)=Cc1ccccc1`, the compound was classed as inactive. Same read-out and setting: to `NC1CCCCC1` belongs “inactive”; to `O=Cc1ccccc1C=O`, “inactive”; to `Cn1cnc2c1c(=O)[nH]c(=O)n2C`, “inactive”.

In the case of `CCCCOC(=O)CCCCC(=O)OCCCC`, the call was inactive. As to `Nc1nc(=S)c2[nH]cnc2[nH]1`, the compound was called inactive. The same measure, in the same setting: for `CCN(CC)CCOc1ccc(C(=C(Cl)c2ccccc2)c2ccccc2)cc1` the value was “inactive”.

Another experiment has as its target Transcription factor E2F1 (Homo sapiens) (UniProt Q01094). Nature of the experiment: ATG_E2F_CIS: Attagene CIS-FACTORIAL HepG2 Assay for human E2F Transcription Factor 1 (AID 2282935). The note with it: HepG2 Attagene cis-reporter, E2F reporter RNA transcripts; actives raise or lower the signal. Summed up: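 Measures reporter transcript levels via RT-PCR with capillary electrophoresis detection in HepG2 cells harboring cis-regulated reporter units; 24 h post-dose; bidirectional curve fitting with DMSO as baseline.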
In the case of `CCCC(=O)O`, the outcome was inactive.

Turning to `CCCCCCCC(=O)OC`, the compound was called inactive. Same read-out and setting: for `O=NO` the value was “inactive”.

Take `CCCCCCC(CCCCCCCCCCC(=O)OCC(COC(C)=O)OC(C)=O)OC(C)=O` (configuration not stated): the call was inactive. Regarding `NCCOCCOCCN`, the outcome was inactive. Same read-out and setting: to `CSc1ccc(Oc2ccc(S(N)(=O)=O)cc2CN(C)C)cc1C` belongs “inactive”. Same read-out and setting: to `C=CCc1ccc(OC)c(OC)c1` belongs “inactive”; to `CCCCC(CC)COP(=O)(OCC(CC)CCCC)OCC(CC)CCCC` (configuration not stated), “inactive”; to `O=C(N[C@@H](c1ccccc1)[C@@H]1CCCCN1)c1cccc(C(F)(F)F)c1Cl`, “inactive”. On the same count and under the same terms, for `CC(=O)OCC(COC(C)=O)OC(C)=O` the value was “inactive”; for `CN(C)CCCN1c2ccccc2Sc2ccc(Cl)cc21`, “inactive”. Turning to `CC(=O)O[C@]1(C(C)=O)CC[C@H]2[C@@H]3C=C(Cl)C4=CC(=O)[C@@H]5C[C@@H]5[C@]4(C)[C@H]3CC[C@@]21C`, the AC50 was 145 µM (active) and the call was inactive. With `NC=O`, the outcome was inactive. Same read-out and setting: to `CC1(C)C(=O)NC(=O)N1CO` belongs “inactive”; to `CC1=C(C)S(=O)(=O)CCS1(=O)=O`, “inactive”; to `CC(COCC(C)OC(=O)c1ccccc1)OC(=O)c1ccccc1` (configuration not stated), “inactive”.

In the case of `CCCCCCC(C=O)=Cc1ccccc1`, the compound was classed as inactive.

As for `NC1CCCCC1`, the result was inactive. Still for that read-out and setting: for `CC(=O)S[C@H](C(=O)N[C@H]1Cc2ccccc2[C@H]2CCC[C@@H](C(=O)O)N2C1=O)C(C)C` the value was “inactive”; for `Cc1c(C)c2c(c(C)c1O)CCC(C)(COc1ccc(CC3SC(=O)NC3=O)cc1)O2` (configuration not stated), “inactive”. The same measure, in the same setting: to `C/C=C/c1ccc(OC)cc1` belongs “inactive”. As for `O=Cc1ccccc1C=O`, the result was inactive.

For `CCCCCCCCCCCCCCOS(=O)(=O)O`, the outcome was inactive. As for `Cn1cnc2c1c(=O)[nH]c(=O)n2C`, the compound was classed as inactive. On the same count and under the same terms, to `Cc1cc(SC2=C(O)C[C@@](CCc3ccc(N)cc3)(C(C)C)OC2=O)c(C(C)(C)C)cc1CO` belongs “inactive”; to `CCCCOC(=O)CCCCC(=O)OCCCC`, “inactive”. Still for that read-out and setting: for `Nc1nc(=S)c2[nH]cnc2[nH]1` the value was “inactive”; for `CCN(CC)CCOc1ccc(C(=C(Cl)c2ccccc2)c2ccccc2)cc1`, “inactive”. Still for that read-out and setting: for `C#CC(O)C(CC)CCCC` (configuration not stated) the value was “inactive”.
